The target in experiment [1] is Cellular tumor antigen p53 (Homo sapiens) (UniProt P04637). In words: Primary qHTS for small molecule compounds that upregulate eGFP-tagged delta133p53alpha (in N-terminal) cells. (AID 2060322). Also: nearly all actives have a fitted effect of over 75% in size. Also: potency is read from the fitted curve at half-maximal effect.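 As to activation: cells pre-induced with doxycycline then dosed without doxycycline; series mostly up to about 56 µM; 0% = DMSO vehicle and 100% = reference activator.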 Particulars: NCI-H358 eGFP-delta133p53alpha fluorescence, 24 h; activation: stronger effect = higher value. In outline: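 NCI-H358 cells pre-induced 24 h with 10 ng/ml doxycycline for eGFP-delta133p53alpha, plated dox-free and exposed 24 h at 37C to titrated compounds. Fixed, Hoechst-stained; gated GFP peak intensity by laser scanning cytometry, normalized to DMSO (0%) and 57.5 uM 5-azacytidine (100%).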
Cellular tumor antigen p53 (Homo sapiens), sequence (P04637 whole entry, looked up): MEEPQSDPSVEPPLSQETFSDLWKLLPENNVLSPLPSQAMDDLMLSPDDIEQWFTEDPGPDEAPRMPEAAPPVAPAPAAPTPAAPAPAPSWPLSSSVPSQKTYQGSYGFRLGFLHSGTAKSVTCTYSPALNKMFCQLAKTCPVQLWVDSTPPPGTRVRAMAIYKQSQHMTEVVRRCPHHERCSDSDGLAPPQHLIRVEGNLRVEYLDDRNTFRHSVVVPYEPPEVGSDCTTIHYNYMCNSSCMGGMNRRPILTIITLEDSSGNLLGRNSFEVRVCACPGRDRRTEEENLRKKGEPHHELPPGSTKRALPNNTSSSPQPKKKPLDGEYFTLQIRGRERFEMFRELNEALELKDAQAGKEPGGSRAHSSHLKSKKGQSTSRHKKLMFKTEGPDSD
A general note: qHTS replaces the single test concentration by a dilution series.

Experiment [2] concerns the target Aldehyde dehydrogenase, mitochondrial (Homo sapiens) (UniProt P05091). In words: qHTS for Inhibitors of the Aldehyde Dehydrogenase Family (ALDH2) Validation screens (AID 2061302; active = well fitted inhibition curve with a large enough effect; title and protocol of this record describe different tests;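 also: plate controls were DMSO vehicle for no effect and maximal DPI positive control response for full effect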).
The target in experiment [3] is Retinaldehyde dehydrogenase 3 (Homo sapiens) (UniProt P47895). In words: qHTS for Inhibitors of the Aldehyde Dehydrogenase Family (ALDH1A3) Validation screen (AID 2061312). Also: nearly all actives have a fitted effect of over 45% in size. Also: potency is read from the fitted curve at half-maximal effect.
The target of experiment [4] is Aldehyde dehydrogenase, mitochondrial (Homo sapiens) (UniProt P05091). In words: qHTS for Inhibitors of the Aldehyde Dehydrogenase Family (ALDH2) Confirmatory screens (AID 2061303; active = well fitted inhibition curve with a large enough effect; title and protocol of this record describe different tests; also: nearly all actives have a fitted effect of over 45% in size; also: potency is read from the fitted curve at half-maximal effect).
A short description of experiment [5]: qHTS for Inhibitors of the Aldehyde Dehydrogenase Family (ALDH1A2, ALDH1A3, ALDH2, ALDH3A1) (AID 2061307). Also: nearly all actives have a fitted effect of over 50% in size.
Experiment [6] deals with Aldehyde dehydrogenase, mitochondrial (Homo sapiens) (UniProt P05091). The experiment in a line: qHTS for Inhibitors of the Aldehyde Dehydrogenase Family (ALDH2) Primary screen (AID 2061308). Also: nearly all actives have a fitted effect of over 55% in size. Also: potency is read from the fitted curve at half-maximal effect.
The target of experiment [7] is Retinaldehyde dehydrogenase 3 (Homo sapiens) (UniProt P47895). The experiment in a line: qHTS for Inhibitors of the Aldehyde Dehydrogenase Family (ALDH1A3) Confirmatory screens (AID 2061311). Also: nearly all actives have a fitted effect of over 60% in size. Also: potency is read from the fitted curve at half-maximal effect.
The target is the same in experiment [8]. In words: qHTS for Inhibitors of the Aldehyde Dehydrogenase Family (ALDH1A3) Primary screen (AID 2061315).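 Also: plate controls were DMSO vehicle for no effect and reference inhibitor for full effect.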
In experiment [9] the target is Aldehyde dehydrogenase 1A1 (Homo sapiens) (UniProt P00352). The experiment in a line: qHTS for Inhibitors of the Aldehyde Dehydrogenase Family (ALDH1A1) Confirmatory screens (AID 2061316). Also: nearly all actives have a fitted effect of over 65% in size. Also: potency is read from the fitted curve at half-maximal effect.
Experiment [10] can be described thus: BET inhibitor-based combinations targeting novel dependencies in MECOM-rearranged (r) AML: UCSD-AML1 cell line (AID 2202235).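 Also: series mostly up to about 46 µM; plate controls were DMSO vehicle wells for no effect and blank wells for full effect; nearly all actives have a fitted effect of over 40% in size.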 In short, it runs like this:
(§1)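 Activity is given as area under the curve and as Z-AUC, mean-centred within each cell line. It comes from 11-point dose curves normalized to DMSO and empty wells. CellTiter-Glo luminescence was read after 48 hr drug exposure of 500 cells/well.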

Experiment [11] in a line: BET inhibitor-based combinations targeting novel dependencies in MECOM-rearranged (r) AML: AML-194 cell line (AID 2202237; also: nearly all actives have a fitted effect of over 40% in size; also: potency is read from the fitted curve at half-maximal effect). In outline: (§2)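 Cells were plated at 500 per well and exposed to an 11-point dose series of each drug for 48 hr. Viability was measured by CellTiter-Glo luminescence, normalized to DMSO and empty-well controls, and summarized as AUC and per-cell-line Z-AUC.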

Experiment [12] can be described thus: BET inhibitor-based combinations targeting novel dependencies in MECOM-rearranged (r) AML: SET-2 cell line (AID 2202231). Also: nearly all actives have a fitted effect of over 35% in size. Also: potency is read from the fitted curve at half-maximal effect.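 As to viability: plate controls were DMSO treated cells for no effect and wells without cells for full effect.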 Particulars: SET-2 AML cells viability, CellTiter-Glo luminescence, 48 h; viability: stronger effect = lower value, concentration not given here. In outline:
as §2
On the technique in general: ATP-based viability assays read luminescence as a measure of living cells.

A short description of experiment [13]: BET inhibitor-based combinations targeting novel dependencies in MECOM-rearranged (r) AML: OCI-AML3 cell line (AID 2202232). Also: nearly all actives have a fitted effect of over 35% in size. Also: potency is read from the fitted curve at half-maximal effect. Particulars: Potency: OCI-AML3 viability. In short, it runs like this:
as §2

Experiment [14] in a line: BET inhibitor-based combinations targeting novel dependencies in MECOM-rearranged (r) AML: MV-4-11 cell line (AID 2202233). Also: nearly all actives have a fitted effect of over 45% in size. Also: potency is read from the fitted curve at half-maximal effect. In short, it runs like this: as §1
Experiment [15] in a line: BET inhibitor-based combinations targeting novel dependencies in MECOM-rearranged (r) AML: HNT-34 cell line (AID 2202234). Also: nearly all actives have a fitted effect of over 35% in size. Also: potency is read from the fitted curve at half-maximal effect. In short, it runs like this: as §1
The nature of experiment [16]: BET inhibitor-based combinations targeting novel dependencies in MECOM-rearranged (r) AML: AML-191 cell line (AID 2202236; also: nearly all actives have a fitted effect of over 35% in size; also: potency is read from the fitted curve at half-maximal effect). In outline:
as §2

In experiment [17] the target is Retinal dehydrogenase 2 (Homo sapiens) (UniProt O94788). The experiment in a line: qHTS for Inhibitors of the Aldehyde Dehydrogenase Family (ALDH1A2) Confirmation screens (AID 2061314). Also: nearly all actives have a fitted effect of over 65% in size. Also: potency is read from the fitted curve at half-maximal effect.

The term viability denotes a read-out of living cells in per cent, often relative to untreated cells.

Values joined by “and” are separate entries in the source; they are usually repeats but may differ in a detail not shown here. Equal values may be shown once. Records with an inconclusive call do not appear. Unmarked numbers belong to inactive results. Active and inactive are the calls of the source. Unless noted, calls follow the shape of the dose curve; as a rule, active = well fitted curve in the direction sought with a large enough effect; inconclusive = small, poorly fitted or top-dose-only effect, or another doubt; inactive = no such curve, though single readings can be large; an effect the other way counts as inactive or inconclusive.

With `Cc1c(O)cccc1C(=O)N[C@@H](CSc1ccccc1)[C@H](O)CN1C[C@H]2CCCC[C@H]2C[C@H]1C(=O)NC(C)(C)C`, in experiment [1], the activation is -0.838%. Besides, the Potency entry in experiment [2] and in experiment [3] was “inactive” in each case.

Turning to `NC/C=C\C(=O)O`, the activation in experiment [1] was 28.9%. Further, the Potency entry in experiment [2] and in [3] was “inactive” in each case.

Regarding `CCC(=O)c1cc(-c2ccc(Cl)cc2)n(-c2ccc(S(N)(=O)=O)cc2)c1C`, the activation in [1] was 0.955%. For the same compound, the Potency result in experiment [4], in experiment [5], in experiment [6], in [7], in [3] and in [8] was “inactive” throughout. In [9], the Potency result is “inactive”.

With `CN(C)CCCN1c2ccccc2CCc2ccc(Cl)cc21`, in experiment [1], the activation is 5.09% and -16.2%. In addition, the Potency entry in experiment [2], in experiment [3], in experiment [10] and in experiment [11] was “inactive” each time.

As for `OCCN1CCN(CCCN2c3ccccc3Sc3ccc(C(F)(F)F)cc32)CC1`, the activation in experiment [1] was 21.2% and 6.21% and -4.78%. In addition, the Potency result in experiment [2] was “inactive”. Moreover, the Potency is 20.9 µM (active) in experiment [12]; 18.6 µM (active) in [13]; 18.6 µM (active) in experiment [14]; 18.6 µM (active) in experiment [15]; 29.5 µM (active) in experiment [16].

With `COc1cc2c3c(cc4ccccc4c3c1O)NC2=O`, the activation in experiment [1] was -8.93%. Besides, the Potency entry in [4], in [5] and in experiment [6] was “inactive” throughout. For the same compound, the Potency in [7] was 14.2 µM (active).

Regarding `OC[C@H]1O[C@@H](n2cnc3c2NC=NC[C@H]3O)C[C@@H]1O`, in experiment [1], the activation was -7.16%. The Potency result in experiment [4], in experiment [5], in experiment [6], in experiment [7], in [3] and in experiment [17] was “inactive” each time. The Potency result in [8], in experiment [9], in experiment [13], in experiment [14], in [15] and in experiment [10] was “inactive” in each case. In addition, the Potency result in experiment [16] and in experiment [11] was “inactive” throughout. Moreover, the viability in experiment [12] is 108%.

Take `NC(CO)C(=O)NNCc1ccc(O)c(O)c1O` (stereo not given): the activation in [1] is -10.9% and -15.4% and 9.06%. In addition, the Potency result in experiment [2], in experiment [14], in experiment [15], in [10] and in experiment [11] was “inactive” each time.

On to `O=C(Nc1cc(C(F)(F)F)cc(C(F)(F)F)c1)c1cnc(Cl)nc1C(F)(F)F`, for which, in experiment [1], the Potency was 30.1 µM (active). Moreover, the Potency entry in experiment [4], in experiment [5], in [6], in [7], in experiment [3] and in [17] was “inactive” each time. Also, the Potency result in experiment [8] and in experiment [9] was “inactive” in each case.

On to `O=c1c(O)c(-c2ccc(O)c(O)c2)oc2cc(O)cc(O)c12`, for which the activation in [1] was -2.54% and -9.6% and 3.95%. The Potency result in experiment [2], in [13], in experiment [14], in experiment [10] and in experiment [11] was “inactive” each time. The viability in experiment [12] was 113%.

For `NC(=NCc1ccccc1)NC(=O)c1nc(Cl)c(N)nc1N`, the activation in experiment [1] was 0.24% and 2.72%. The Potency entry in [2], in experiment [3] and in experiment [10] was “inactive” throughout. In addition, the Potency in experiment [14] is 5.25 µM (active); in experiment [15], 14.8 µM (active); in experiment [16], 20.9 µM (active); in experiment [11], 23.5 µM (active).

`Cc1ccc(S(=O)(=O)c2ccc([N+](=O)[O-])o2)cc1`: the Potency in [1] was 8.49 µM (active); in experiment [4] it was 1.59 µM (active); in experiment [5], 0.708 µM (active); in [6] it was 0.562 µM (active); in [7] it was 11.2 µM (active); in [3] it was 1.41 µM (active). In addition, the Potency in [17] is 3.98 µM (active); in [9], 0.504 µM (active).

Turning to `CC(C)(C)c1ccc(C(=O)CCCN2CCC(OC(c3ccccc3)c3ccccc3)CC2)cc1`, the activation in experiment [1] was -44.6%. Further, the Potency entry in [2] and in [3] was “inactive” in each case.

Take `COC(=O)[C@]1(Cc2ccc(O)c(CC=C(C)C)c2)OC(=O)C(O)=C1c1ccc(O)cc1`: the activation in experiment [1] is 1.53%. Besides, the Potency result in experiment [4], in [5], in [6] and in experiment [17] was “inactive” throughout. Also, the Potency in experiment [7] was 12.3 µM (active).

For the compound `Cc1onc(-c2c(Cl)cccc2Cl)c1C(=O)N[C@@H]1C(=O)N2[C@@H]1SC(C)(C)[C@@H]2C(=O)O`, the activation in [1] is -9.21% and 6.21%. Also, the Potency entry in [4], in experiment [5], in [6], in experiment [7], in experiment [3] and in experiment [8] was “inactive” throughout. Moreover, the Potency result in [9] was “inactive”.

In the case of `CCN(CC)c1ncnc2c1ncn2[C@@H]1O[C@H](COP(=O)(O)OP(=O)(O)C(Br)(Br)P(=O)(O)O)[C@@H](O)[C@H]1O`, the activation in experiment [1] was -18.4%. Also, the Potency result in experiment [2] and in experiment [3] was “inactive” each time.

Take `COc1ccc(CCC(=O)c2c(O)cc(O[C@@H]3O[C@H](CO)[C@@H](O)[C@H](O)[C@H]3O[C@@H]3O[C@@H](C)[C@H](O)[C@@H](O)[C@H]3O)cc2O)cc1O`: the activation in [1] was 8.33%. Besides, the Potency entry in experiment [4], in experiment [5] and in experiment [6] was “inactive” in each case.

`NC(Cc1c[nH]c2ccccc12)C(=O)NC(CCC(=O)O)C(=O)O` (stereo not given): the activation in experiment [1] was -0.955%. The Potency entry in experiment [4], in experiment [5], in experiment [6], in experiment [7], in experiment [3] and in [17] was “inactive” throughout. The Potency result in [8] and in [9] was “inactive” each time.

On to `Cc1ccc(C(=O)Nc2ccc(S(=O)(=O)O)c3cc(S(=O)(=O)O)cc(S(=O)(=O)O)c23)cc1NC(=O)c1cccc(NC(=O)Nc2cccc(C(=O)Nc3cc(C(=O)Nc4ccc(S(=O)(=O)O)c5cc(S(=O)(=O)O)cc(S(=O)(=O)O)c45)ccc3C)c2)c1`, for which the activation in experiment [1] is -19.3% and -10.7% and -18.3%. Also, the Potency result in [2], in experiment [3], in experiment [13], in experiment [15], in experiment [10] and in [16] was “inactive” each time. Also, the viability in experiment [12] was 108%.

With `Cc1cn(C[C@H](N)C(=O)O)c(=O)n(Cc2ccsc2C(=O)O)c1=O`, in [1], the activation is 15.3%. Also, the Potency entry in experiment [4], in [5], in experiment [6], in experiment [7], in experiment [8] and in experiment [9] was “inactive” throughout. For the same compound, the Potency in [3] was 12.6 µM (active).

With `Clc1ccc(C(c2ccc(Cl)cc2)n2cc[n+](CC(OCc3ccc(Cl)cc3Cl)c3ccc(Cl)cc3Cl)c2)cc1` (stereo not given), the activation in [1] was 29.4%. Moreover, the Potency entry in experiment [2] and in [3] was “inactive” each time. Further, the Potency in [13] was 5.9 µM (active); in experiment [14], 8.33 µM (active); in experiment [15] it was 9.34 µM (active); in [16], 18.6 µM (active); in experiment [11], 26.3 µM (active).

Consider `N[C@@]1(C(=O)O)CC[C@H]2[C@H](C(=O)O)[C@H]21`, for which, in experiment [1], the activation was -12.3%. Besides, the Potency result in [4], in [5], in [6], in [7], in experiment [17] and in [8] was “inactive” throughout. Moreover, the Potency entry in experiment [9] is “inactive”.
